Assay results published in PubChem BioAssay (NCATS).
Records with an inconclusive call do not appear. Calls follow the shape of the dose curve; as a rule, active = well fitted inhibition curve with a large enough effect; inconclusive = small, poorly fitted or top-dose-only effect; inactive = no such curve, though single readings can be large or run the other way.

Assay: Primary qHTS for small molecule stabilizers of the endoplasmic reticulum resident proteome: Secreted ER Calcium Modulated Protein (SERCaMP) assay (AID 1508630)
Settings: SH-SY5Y GLuc-SERCaMP (Gaussia luciferase released on ER calcium loss) secretion, thapsigargin, luminescence; series mostly up to 38.4 µM; activity change, negative = inhibition: at the top concentration
Method in brief: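 GLuc-SERCaMP-expressing SH-SY5Y cells, pretreated 16 h with compound, are challenged with thapsigargin to empty ER calcium stores; after 4 h, coelenterazine is added directly to the medium and luminescence is imaged.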
% is scaled to controls: 0 for no effect and ±100 for the full control effect.

Activity change, negative = inhibition, inactive:
COc1c(C=O)c(=O)[nH]c2c(OC)cccc12 -1.92%
COc1cc2c(cc1OC)C(/C=C/c1ccc(OC)c(OC)c1OC)=NCC2 156%
CC1OCC23CC[C@@]4(C)CCC(C)(C)C[C@H]4[C@]2(C)CCC12C3CC[C@@]1(C)C2C(=O)CC(=O)[C@@H]1C (stereo not given in full) -15.3%
O=CN1CCc2c([nH]c3ccccc23)C1c1cccc2cccnc12 (stereo not given) -6.11%
CC12CC[C@@](C(=O)O)(C(=O)C1=O)C2(C)C -12.3%
CN[C@H]1CCc2cc(OC)c(OC)c(OC)c2-c2ccc(N[C@@H]3CCCCNC3=O)c(=O)cc21 39.2%
COc1cc(C2=N/C(=C\c3ccccc3)C(=O)O2)cc(OC)c1OC -16.4%
COC1=C[C@@H](C)C2CC3OC(=O)C[C@H]4C(C)=C(OC)C(=O)C([C@@]2(C)C1=O)[C@@]34C (stereo not given in full) -14.5%
CN1CCN(c2ccc(Nc3c4ccccc4nc4ccccc34)cc2)CC1 293%
N=c1ccn2c(n1)OCC1C2O[C@@H](O)[C@H]1O (stereo not given in full) -9.79%
C[C@H]1OC(=O)CC[C@@H]2[C@]1(C)CCC1[C@@]2(C)CC[C@@]2(C)C3CC(C)(C)CC[C@]3(CO)CC[C@]12C (stereo not given in full) -10.2%
COc1ccc(/C(=C\C(=O)O)c2nccc3cc(OC)c(OC)cc23)cc1OC -4.85%
O=C1Nc2ccccc2C(=O)N2CCC[C@@H]12 -0.369%
COc1cc(CCNC(C)=O)c(C(=O)/C=C/c2cccc(OC)c2OC)cc1OC -19.6%
C=C1CCC2[C@](C)(CO)[C@H](O)CC[C@@]2(C)[C@@H]1C/C=C1/C(=O)OC[C@H]1O (stereo not given in full) 2.56%
COC(=O)C1C(=O)C(C(=O)/C=C/c2ccco2)C(=O)CC1(C)C (stereo not given) -12.6%
C[C@@]12CC(=O)C3=C(CCCC3=O)N1CCc1ccccc12 -8.78%
O=C(O)C[C@@H]1NC(=O)[C@H](Cc2ccccc2)NC1=O 5.11%
COc1ccc2c(c1)OC[C@H]1c3cc4c(cc3O[C@@H]21)OCO4 60.3%
CC1=CC(=O)C2=C(C)C[C@H](OC(=O)Cc3ccccc3)C3[C@H](OC(=O)[C@H]3C)C12 (stereo not given in full) -23.7%
CC1(O)/C=C\C=C(\CO)C2CC(C)(C)C2(O)CC1 (stereo not given) -28.2%
COC(=O)/C(=C1/OC(=O)C(c2ccccc2)=C1O)c1ccccc1 14.6%
CC1NC(C(=O)O)Cc2c1[nH]c1ccccc21 (stereo not given) 6.01%
C=C(C(=O)O)[C@@H]1CC[C@@]2(C)CCC[C@](C)(O)[C@@H]2C1 12.8%
C[C@]12CCC(=O)C=C1CCC1C3CC[C@](O)(C(=O)CO)[C@@]3(C)CC3OC312 (stereo not given in full) -32.8%
C[C@@H]1CCC2C(C)(C)C3CC21CC[C@@]3(C)O (stereo not given in full) -18.2%
CC(C)=CCC1=C(O)[C@](O)(CC=C(C)C)C(=O)C(C(=O)CC(C)C)=C1O 51.6%
COc1ccc(-c2cnc(-c3cccnc3)o2)cc1 8.28%
COc1ccc2cnoc(=O)c2c1OC -17.3%
CCCc1c(OCC(O)COc2ccc3c(=O)cc(C(=O)O)oc3c2CCC)ccc(C(C)=O)c1O (stereo not given) -17.2%
CC1(C)Oc2ccc3ccc(=O)oc3c2CC1=O 12.5%
O=c1cc(-c2cc3ccccc3oc2=O)c2ccc(O)cc2o1 -21.8%
C/C=C(\C)C(=O)O[C@H]1C[C@@]2(C)CCC(C(C)C)C2(O)CC[C@@]1(C)O (stereo not given in full) 34.9%
CC1=CC(=O)OC1Cc1ccc2ccccc2n1 (stereo not given) 1.73%
COc1cc(/C=C/C(=O)c2c(O)cc(C)oc2=O)ccc1O 20.1%
COc1cccc2c(=O)c3ccoc3n(C)c12 17.8%
COc1ccccc1/C=C\C(=O)OC[C@@H]1CCCN2CCCC[C@H]12 2.42%
Cn1c2c(c(=O)c3ccccc31)C[C@@H](O)C(C)(C)O2 -24.4%
Cc1cn(C2OC[C@@H](O)[C@@H]2CO)c(=O)[nH]c1=O (stereo not given in full) -0.822%
C/C(N[C@@H]1CSCC1O)=C1/C(=O)CC2[C@@H]1C2(C)C (stereo not given in full) -8.06%
